± gives the standard deviation.
Legend:
Settings in all cases: modulator concentration 10 µM
[1] = system: RAW-Dual (murine macrophage reporter line); test: NF-kB reporter (SEAP) activity fold change vs agonist alone; higher = enhanced NF-kB activity
Summary of the method: (§1)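 Overnight stimulation with a PRR agonist followed pre-incubation for 1 hour at 37 °C with compound at 10 μM final. This was done in RAW-Dual murine macrophage reporter cells seeded at 50 000 per well in 384-well plates. NF-κB (SEAP, QUANTI-Blue absorbance at 620 nm) and IRF (Lucia luciferase, QUANTI-Luc luminescence) were read from the supernatant. Each reporter's fold change relative to the mean agonist-only control on the same plate was averaged over replicate plates.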

[2] = system: RAW-Dual (murine macrophage reporter line); test: IRF reporter (Lucia luciferase) activity fold change vs agonist alone; higher = enhanced IRF activity
Summary of the method: as §1

[3] = system: RAW-Dual (murine macrophage reporter line); test: viability score (confluency relative to resting cells, overnight) (fraction); higher = more viable, active = viable (0.7 or more)
Summary of the method: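 RAW-Dual macrophages in 384-well plates were treated overnight with compound at 10 μM final. IncuCyte imaging recorded confluency, and IncuCyte software built two confluency masks across every imaged well. The viability score expresses confluency relative to resting cells and was judged against a cutoff, which a compound met only if both masks exceeded 70% of resting cells.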

[4] = agonist: CpG ODN 1826 0.5 ug/mL

Cc1ccc(S(=O)(=O)c2ccc(O)c(O)c2)cc1
NF-kB reporter [1, 4]: 0.932 ± 0.074
NF-kB reporter ([1]; agonist: LPS 0.1 ug/mL): 1.02 ± 0.095
NF-kB reporter ([1]; agonist: MPLA […]): 1.03 ± 0.086
IRF reporter ([2]; agonist: 3'3'-cGAMP 10 ug/mL): 0.599 ± 0.036
IRF reporter ([2]; agonist: LPS 0.1 ug/mL): 1.31 ± 0.096
IRF reporter ([2]; agonist: MPLA […]): 1.08 ± 0.12
viability score [3]: 0.987 (active)

COc1c2c(nc3ccccc13)OC(C(C)(O)COC(C)=O)C2 (stereo unspecified)
NF-kB reporter [1, 4]: 0.944 ± 0.071
NF-kB reporter ([1]; agonist: LPS 0.1 ug/mL): 1.02 ± 0.11
NF-kB reporter ([1]; agonist: MPLA […]): 0.953 ± 0.11
IRF reporter ([2]; agonist: 3'3'-cGAMP 10 ug/mL): 1.04 ± 0.045
IRF reporter ([2]; agonist: LPS 0.1 ug/mL): 1.42 ± 0.15
IRF reporter ([2]; agonist: MPLA […]): 1.3 ± 0.22
viability score [3]: 1 (active)

Cc1cccc(CN2CCN(C(c3ccccc3)c3ccc(Cl)cc3)CC2)c1.Cl.Cl (stereo unspecified)
NF-kB reporter [1, 4]: 0.289 ± 0.013
NF-kB reporter ([1]; agonist: LPS 0.1 ug/mL): 0.913 ± 0.1
NF-kB reporter ([1]; agonist: MPLA […]): 1.44 ± 0.082
IRF reporter ([2]; agonist: 3'3'-cGAMP 10 ug/mL): 1.35 ± 0.068
IRF reporter ([2]; agonist: LPS 0.1 ug/mL): 1.28 ± 0.27
IRF reporter ([2]; agonist: MPLA […]): 1.27 ± 0.35
viability score [3]: 0.272 (inactive)

Cc1ccc(CN2CCN(N=Cc3c4ccccc4cc4ccccc34)CC2)cc1
NF-kB reporter [1, 4]: 0.75 ± 0.071
NF-kB reporter ([1]; agonist: LPS 0.1 ug/mL): 0.881 ± 0.044
NF-kB reporter ([1]; agonist: MPLA […]): 1.12 ± 0.1
IRF reporter ([2]; agonist: 3'3'-cGAMP 10 ug/mL): 0.855 ± 0.048
IRF reporter ([2]; agonist: LPS 0.1 ug/mL): 1.37 ± 0.08
IRF reporter ([2]; agonist: MPLA […]): 1.25 ± 0.13
viability score [3]: 0.998 (active)

CC1=C(C(=O)OC(C)C)C(c2cccc([N+](=O)[O-])c2)C(C(=O)OC2CN(C(c3ccccc3)c3ccccc3)C2)=C(N)N1 (stereo unspecified)
NF-kB reporter [1, 4]: 1.58 ± 0.068
NF-kB reporter ([1]; agonist: LPS 0.1 ug/mL): 1.82 ± 0.15
NF-kB reporter ([1]; agonist: MPLA […]): 2.56 ± 0.17
IRF reporter ([2]; agonist: 3'3'-cGAMP 10 ug/mL): 0.36 ± 0.021
IRF reporter ([2]; agonist: LPS 0.1 ug/mL): 1.66 ± 0.24
IRF reporter ([2]; agonist: MPLA […]): 2.12 ± 0.44
viability score [3]: 0.902 (active)

CCOC(C#CCN(CC)CC)(c1ccccc1)c1ccccc1.Cl
NF-kB reporter [1, 4]: 0.215 ± 0.018
NF-kB reporter ([1]; agonist: LPS 0.1 ug/mL): 0.353 ± 0.049
NF-kB reporter ([1]; agonist: MPLA […]): 0.424 ± 0.031
IRF reporter ([2]; agonist: 3'3'-cGAMP 10 ug/mL): 0.773 ± 0.051
IRF reporter ([2]; agonist: LPS 0.1 ug/mL): 0.813 ± 0.054
IRF reporter ([2]; agonist: MPLA […]): 1.62 ± 0.4
viability score [3]: 0.0625 (inactive)

CCN(CC)c1ccc(-c2noc(CN3CCSCC3)n2)cn1
NF-kB reporter [1, 4]: 0.986 ± 0.055
NF-kB reporter ([1]; agonist: LPS 0.1 ug/mL): 1.15 ± 0.099
NF-kB reporter ([1]; agonist: MPLA […]): 0.902 ± 0.041
IRF reporter ([2]; agonist: 3'3'-cGAMP 10 ug/mL): 0.983 ± 0.059
IRF reporter ([2]; agonist: LPS 0.1 ug/mL): 1.15 ± 0.14
IRF reporter ([2]; agonist: MPLA […]): 1.13 ± 0.37
viability score [3]: 1.01 (active)

COc1cccc2c1C(=O)c1c(O)c3c(c(O)c1C2=O)C[C@@](O)(C(=O)CO)C[C@@H]3O[C@H]1C[C@H](N)[C@H](O)[C@H](C)O1 [Prestw-438]
NF-kB reporter [1, 4]: 0.123 ± 0.007
NF-kB reporter ([1]; agonist: LPS 0.1 ug/mL): 0.0747 ± 0.019
NF-kB reporter ([1]; agonist: MPLA […]): 0.112 ± 0.0071
IRF reporter ([2]; agonist: 3'3'-cGAMP 10 ug/mL): 0.03 ± 0.0031
IRF reporter ([2]; agonist: LPS 0.1 ug/mL): 0.0425 ± 0.0034
IRF reporter ([2]; agonist: MPLA […]): 0.0335 ± 0.0064
viability score [3]: 0.114 (inactive)

O=C(Nc1ccccn1)NC1CCS(=O)(=O)C1 (stereo unspecified)
NF-kB reporter [1, 4]: 0.659 ± 0.37
NF-kB reporter ([1]; agonist: LPS 0.1 ug/mL): 0.918 ± 0.22
NF-kB reporter ([1]; agonist: MPLA […]): 0.748 ± 0.14
IRF reporter ([2]; agonist: 3'3'-cGAMP 10 ug/mL): 0.881 ± 0.12
IRF reporter ([2]; agonist: LPS 0.1 ug/mL): 1.34 ± 0.085
IRF reporter ([2]; agonist: MPLA […]): 1.23 ± 0.23
viability score [3]: 0.948 (active)

O=C(CSC1CCCCC1)Nc1cc(C(F)(F)F)ccc1Cl
NF-kB reporter [1, 4]: 0.516 ± 0.045
NF-kB reporter ([1]; agonist: LPS 0.1 ug/mL): 1.38 ± 0.11
NF-kB reporter ([1]; agonist: MPLA […]): 1.39 ± 0.063
IRF reporter ([2]; agonist: 3'3'-cGAMP 10 ug/mL): 1.45 ± 0.14
IRF reporter ([2]; agonist: LPS 0.1 ug/mL): 2.2 ± 0.16
IRF reporter ([2]; agonist: MPLA […]): 1.47 ± 0.43
viability score [3]: 1.01 (active)

CCOC(=O)C(CC)Oc1ccc2c(C)c(CC)c(=O)oc2c1 (stereo unspecified)
NF-kB reporter [1, 4]: 0.955 ± 0.063
NF-kB reporter ([1]; agonist: LPS 0.1 ug/mL): 0.875 ± 0.071
NF-kB reporter ([1]; agonist: MPLA […]): 0.976 ± 0.035
IRF reporter ([2]; agonist: 3'3'-cGAMP 10 ug/mL): 0.832 ± 0.03
IRF reporter ([2]; agonist: LPS 0.1 ug/mL): 0.852 ± 0.13
IRF reporter ([2]; agonist: MPLA […]): 0.848 ± 0.27
viability score [3]: 0.986 (active)

COc1cc(Cl)c(C)cc1NC(=O)c1ccccc1Cl
NF-kB reporter [1, 4]: 0.906 ± 0.26
NF-kB reporter ([1]; agonist: LPS 0.1 ug/mL): 1.11 ± 0.062
NF-kB reporter ([1]; agonist: MPLA […]): 1.4 ± 0.22
IRF reporter ([2]; agonist: 3'3'-cGAMP 10 ug/mL): 0.914 ± 0.042
IRF reporter ([2]; agonist: LPS 0.1 ug/mL): 0.991 ± 0.15
IRF reporter ([2]; agonist: MPLA […]): 1.1 ± 0.12
viability score [3]: 0.981 (active)

Clc1ccc(Nc2nnc(Cc3ccncc3)c3ccccc23)cc1 [Prestw-1358]
NF-kB reporter [1, 4]: 0.987 ± 0.056
NF-kB reporter ([1]; agonist: LPS 0.1 ug/mL): 1.07 ± 0.069
NF-kB reporter ([1]; agonist: MPLA […]): 0.85 ± 0.07
IRF reporter ([2]; agonist: 3'3'-cGAMP 10 ug/mL): 0.785 ± 0.028
IRF reporter ([2]; agonist: LPS 0.1 ug/mL): 1.08 ± 0.069
IRF reporter ([2]; agonist: MPLA […]): 1.1 ± 0.11
viability score [3]: 0.997 (active)

Source: the supplement of paper PMC10646978
